Data taken from PubChem BioAssay AID686979 (National Center for Advancing Translational Sciences (NCATS), 2013).
The whole screen tested about 420,000 compounds, of which about 50,000 (12%) were called active. About 26% were inconclusive and are not listed. The full list was thinned out, with actives kept by preference. Unmarked numbers belong to inactive results. The call rests on the fitted dose curve; in most records, active means well fitted inhibition curve with a large enough effect; inconclusive means small, poorly fitted or top-dose-only effect; inactive means flat fitted curve, though single readings scatter.

assay: qHTS for Inhibitors of human tyrosyl-DNA phosphodiesterase 1 (TDP1): qHTS in cells in presence of CPT; details: chicken DT40 Tdp1-/-;hTDP1 cells + 20 nM CPT, ATP luminescence, 48 h; series mostly up to 46.2 µM; activity change, negative = growth inhibition: at the top concentration; further: nearly all actives have a fitted effect of over 55% in size
Method in brief: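 Chicken DT40 Tdp1-/- cells complemented with human TDP1, 400 cells/well, exposed to compounds plus 20 nM camptothecin for at least 48 h at 37 C; viability read as ATP content by CellTiter-Glo luminescence.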
On the % scale 0 is the no-effect control and ±100 the full control effect; potency means the concentration at half of the fitted maximal effect.

**Q.** With `COC(=O)CCCC1=CC2=CC(=O)C(C)(OC(=O)c3cccs3)C(=O)C2=CN1c1cccc(C#N)c1` (stereo not given) as the compound, how does the “activity change, negative = growth inhibition” value read?
**A.** 3.09%

**Q.** Which “activity change, negative = growth inhibition” value does the source give for `NC(=O)c1cc(-c2cccnc2)nc2ccc(Br)cc12` here?
**A.** -19.6%

**Q.** For `COCCn1c(SC(C)C(=O)NC2CC2)nnc1-c1cccc(C)c1` (stereo not given), which “activity change, negative = growth inhibition” value is on record?
**A.** -11.5%

**Q.** For `Cn1c(SCC(=O)N2CCCC2)nnc1-c1cccs1`, which “activity change, negative = growth inhibition” value is on record?
**A.** -4.1%

**Q.** Which “activity change, negative = growth inhibition” value does the source give for `COc1ccc(-c2ocnc2C(=O)Nc2ccc3c(c2)CCC3)cc1` here?
**A.** -19.1%

**Q.** For `OCCNc1ncnc2oc(-c3ccco3)c(-c3ccco3)c12`, which Potency is on record?
**A.** 12.6 µM (active)

**Q.** For `Cc1ccc(N2CC(NC(=O)Cc3cccs3)CC2=O)cc1` (stereo not given), which “activity change, negative = growth inhibition” value is on record?
**A.** -2.46%

**Q.** For `CCOC(=O)N1CCN(C(=O)C(C)NC(=O)c2ccco2)CC1` (stereo not given), which “activity change, negative = growth inhibition” value is on record?
**A.** -11.1%

**Q.** With `COc1ccc(-c2nc3c(s2)CCc2onc(-c4ccc(OC)cc4)c2-3)cc1` as the compound, how does the Potency read?
**A.** 20.6 µM (active)

**Q.** With `Cc1ccc(C(=O)NC(=S)Nc2ccc(N3CCOCC3)cc2)cc1` as the compound, how does the “activity change, negative = growth inhibition” value read?
**A.** -29.5%

**Q.** For `COc1ccc(N(CC(=O)N/N=C/c2cccc3c2OCCO3)S(=O)(=O)c2ccc(NC(C)=O)cc2)cc1`, which “activity change, negative = growth inhibition” value is on record?
**A.** 1.44%

**Q.** With `Cc1ccc(OCC(=O)NCCCNC(=O)c2cccnc2)cc1C` as the compound, how does the “activity change, negative = growth inhibition” value read?
**A.** -10.9%

**Q.** Which “activity change, negative = growth inhibition” value does the source give for `CC(C)(C)c1ccc(/C=C/C(=O)Nc2ncccn2)cc1` here?
**A.** -28.6%

**Q.** For `CN1CCNC(=O)C1CC(=O)NCCC1=CCCCC1` (stereo not given), which “activity change, negative = growth inhibition” value is on record?
**A.** -0.969%

**Q.** With `O=c1cc(-c2ccccc2)[nH]c2cc(F)ccc12` as the compound, how does the Potency read?
**A.** 0.92 µM (active)

**Q.** With `CCCOc1cccc(C(=O)NCCCNC(=O)c2cccnc2)c1` as the compound, how does the “activity change, negative = growth inhibition” value read?
**A.** -1.65%

**Q.** Which “activity change, negative = growth inhibition” value does the source give for `CSCCC(Nc1ccc(S(=O)(=O)N2CCOCC2)cc1[N+](=O)[O-])C(=O)OCC(=O)N(C(C)C)C(C)C` (stereo not given) here?
**A.** -16.1%

**Q.** With `COc1cc2c(=O)n(C)c3ccccc3c2cc1OC` as the compound, how does the Potency read?
**A.** 13 µM (active)

**Q.** For `CC(CCc1ccccc1)NCC(O)c1cccc([N+](=O)[O-])c1` (stereo not given), which “activity change, negative = growth inhibition” value is on record?
**A.** -4.34%

**Q.** For `O=C(CNC(=O)[C@@H]1Cc2ccccc2CN1)NC1CCCCC1`, which “activity change, negative = growth inhibition” value is on record?
**A.** -2.66%

**Q.** Which “activity change, negative = growth inhibition” value does the source give for `CC(CNc1ccc([N+](=O)[O-])c2cccnc12)Nc1c([N+](=O)[O-])cc(C(F)(F)F)cc1[N+](=O)[O-]` (stereo not given) here?
**A.** -5.74%

**Q.** For `CC(=O)c1ccc(Nc2nc(C(N)c3ccccc3Cl)cs2)cc1` (stereo not given), which Potency is on record?
**A.** 14.6 µM (active)

**Q.** For `CC(=O)c1c(C)[nH]c(C(=O)COc2ccc3c(C)cc(=O)oc3c2)c1C`, which Potency is on record?
**A.** 16.4 µM (active)

**Q.** For `COc1ccc(NC(=O)c2cnc(NS(=O)(=O)c3ccccc3)nc2)cc1`, which “activity change, negative = growth inhibition” value is on record?
**A.** 1.22%

**Q.** Which “activity change, negative = growth inhibition” value does the source give for `COc1ccc(C(=O)Nc2cc(C)ccc2NC(=O)COc2ccccc2)cc1` here?
**A.** 10.8%

**Q.** With `COc1cccc(NC(=O)c2ccccc2N(Cc2ccccc2)S(C)(=O)=O)c1` as the compound, how does the “activity change, negative = growth inhibition” value read?
**A.** -18.5%

**Q.** Which “activity change, negative = growth inhibition” value does the source give for `CN(C)CCN=c1cc(-c2ccccc2)oc2ccc(Cl)cc12` here?
**A.** 1.27%

**Q.** Which Potency does the source give for `CCc1cccc(C)c1Nc1c(-c2ccc(N(C)C)cc2)nc2ncccn12` here?
**A.** 10.3 µM (active)

**Q.** Which Potency does the source give for `CC(=O)c1cccc(NC(=O)c2nc(-c3ccccc3)n(-c3cccc(C)c3)n2)c1` here?
**A.** 16.4 µM (active)

**Q.** For `CCOc1ccc(NC(=O)C2CCCN(C(=O)Nc3ccccc3)C2)cc1` (stereo not given), which “activity change, negative = growth inhibition” value is on record?
**A.** 0.551%

**Q.** For `O=C(CSc1ncn[nH]1)Nc1nc2c(F)c(F)c(F)cc2s1`, which “activity change, negative = growth inhibition” value is on record?
**A.** -10.6%

**Q.** Which “activity change, negative = growth inhibition” value does the source give for `O=C(c1ccc(F)cc1)c1cn(Cc2ccc(F)cc2)c2cc3c(cc2c1=O)OCCO3` here?
**A.** -15.9%

**Q.** Which “activity change, negative = growth inhibition” value does the source give for `COc1ccc(C(=O)Nc2ccccc2C(=O)NCc2ccco2)cc1` here?
**A.** -23.2%

**Q.** For `CCN(CC)S(=O)(=O)c1ccc(OC)c(NC(=O)CCc2c(C)noc2C)c1`, which “activity change, negative = growth inhibition” value is on record?
**A.** 1.45%

**Q.** With `CCCc1[nH]nc2c1C(c1c(C)nn(-c3ccccc3)c1Cl)C(C#N)=C(N)O2` (stereo not given) as the compound, how does the Potency read?
**A.** 11.2 µM (active)

**Q.** Which “activity change, negative = growth inhibition” value does the source give for `CC(=O)c1ccc(N2CCN(c3nc4c(S(=O)(=O)c5ccccc5)nnn4c4ccc(Cl)cc34)CC2)cc1` here?
**A.** -4.91%

**Q.** With `Cc1cc(=O)n2nc(N3CCC(C(=O)Nc4c(F)c(F)c(F)c(F)c4F)CC3)sc2n1` as the compound, how does the “activity change, negative = growth inhibition” value read?
**A.** 5.78%

**Q.** With `Cc1cc(C)c2c(n1)sc1c(=O)n(-c3ccccc3)c(=O)[nH]c12` as the compound, how does the “activity change, negative = growth inhibition” value read?
**A.** 1.18%

**Q.** Which Potency does the source give for `CCOc1ccc(NC(=O)CSc2c3c(nc4ccccc24)CCCC3)cc1` here?
**A.** 16.4 µM (active)

**Q.** With `CC(C)(C)C1CCC(C(=O)NCC(c2cccs2)N2CCOCC2)CC1` (stereo not given) as the compound, how does the Potency read?
**A.** 16.4 µM (active)

**Q.** With `COc1ccc(-c2nnc3n2CCCCC3)cc1` as the compound, how does the “activity change, negative = growth inhibition” value read?
**A.** 8.16%

**Q.** For `CCn1c(CC(=O)Nc2ccccc2)nnc1SCC(=O)N1CCOCC1`, which “activity change, negative = growth inhibition” value is on record?
**A.** 7.88%

**Q.** For `C/C(Cc1ccccc1)=N\NC(=O)CNC(=O)c1cccc(Br)c1`, which “activity change, negative = growth inhibition” value is on record?
**A.** 0.991%

**Q.** Which “activity change, negative = growth inhibition” value does the source give for `O=S1(=O)CSCS(=O)(=O)C1` here?
**A.** -1.82%

**Q.** For `COc1ccccc1OCC(O)CN1CCOCC1` (stereo not given), which “activity change, negative = growth inhibition” value is on record?
**A.** 1.56%

**Q.** For `OCC1(CO)CC2(C1)CC(CO)(CO)C2`, which “activity change, negative = growth inhibition” value is on record?
**A.** 17.5%

**Q.** Which “activity change, negative = growth inhibition” value does the source give for `COc1ccccc1CNC(=O)COc1ccc(C)nc1[N+](=O)[O-]` here?
**A.** -22.6%

**Q.** For `COc1ccc(Nc2ncc(F)c(N3CCOCC3)n2)cc1`, which Potency is on record?
**A.** 20.6 µM (active)

**Q.** For `CN(C(=O)COC(=O)c1cc(=O)[nH]c2ccccc12)C1CCCCC1`, which “activity change, negative = growth inhibition” value is on record?
**A.** -1.93%

**Q.** With `CN(Cc1ccccc1)C(=O)C(=O)c1cn(CC(=O)N2CCCC2)c2ccccc12` as the compound, how does the “activity change, negative = growth inhibition” value read?
**A.** -23.2%
